Screening data deposited in PubChem BioAssay by National Center for Advancing Translational Sciences (NCATS).
Shown are actives, neighbours in structure and some others; about 6.5% of the full set was active somewhere.
Lassa entry inh = blocks Lassa virus binding to or entry into cells. 300,000 compounds, 1.2% hits. Lassa virus pseudotype entry inhibition, cell reporter. Potency, µM (series often up to 37.9 µM), for the others: top-dose activity change, negative = inhibition, hits mostly inhibitors; calls by dose curve; tested in HEK293 cells; further: potency means the concentration at half of the fitted maximal effect; nearly all actives have a fitted effect of over 50% in size
HCMV antiviral = blocks human cytomegalovirus replication | HFF cells, HCMV-luciferase reporter, 72 h; hits give low values | activity change, negative = inhibition, % at 57.5 µM | 410,000 compounds, 4.5% hits; in the data active means activity change below about -60%; inconclusive means no clear call, values can overlap the other calls; inactive means above about -39%
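Cell-based, HFFs, 1000 cells/well, 16 h 37C; cpds in DMSO + HCMV-luc, MOI 1 PFU/cell; 72 h 37C; OneGlo luminescence after 5 min RT; norm. to buffer vs Salinomycin 10uM.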
Marburg entry inh = inhibitors of Marburg virus binding or cell entry; Potency, µM (highest dose often 37.8 µM), for inactives: top-dose activity change, negative = inhibition, usual class: inhibitors; Marburg virus pseudotyped entry inhibition, cell reporter; 300,000 compounds, 1.8% hits; calls by dose curve; tested in HEK293 cells; further: potency means the concentration at half of the fitted maximal effect
FMDV antiviral = antivirals against foot and mouth disease virus; Potency, µM (doses to about 57.9 µM), inactives show at the top dose activity change, negative = inhibition, hits mostly inhibitors; FMDV antiviral cell-based qHTS; 410,000 compounds, 1.2% hits; calls by dose curve; tested in HEK293T cells; further: read-out not given here; potency means the concentration at half of the fitted maximal effect; nearly all actives have a fitted effect of over 45% in size
Vaccinia mCherry = vaccinia inhibition (mCherry reporter). Potency, µM (titrated, usually from 36.5 µM), for the others: top-dose activity change, negative = inhibition, usual class: inhibitors. AID 720579. Vaccinia virus mCherry reporter infection, fluorescence. 310,000 compounds, 0.63% hits; calls by dose curve; tested in A549 cells; further: potency means the concentration at half of the fitted maximal effect; nearly all actives have a fitted effect of over 35% in size
Vaccinia Venus = inhibitors of vaccinia virus (Venus reporter); Vaccinia virus Venus reporter expression, fluorescence; Potency, µM (highest dose often 36.5 µM), for inactives: at the highest dose activity change, negative = inhibition, hits mostly inhibitors; 330,000 compounds, 0.46% hits; AID 720580; calls by dose curve; tested in A549 cells; further: potency means the concentration at half of the fitted maximal effect; nearly all actives have a fitted effect of over 30% in size
An asterisk follows results filed as active; i = inactive; ? = inconclusive; nt = not tested or not shown; ! = not active in a repeat; [ ] = dose if it differs, or a comment. On the % scale 0 is the no-effect control and ±100 the full control effect.

SMILES	Lassa entry inh	HCMV antiviral	Marburg entry inh	FMDV antiviral	Vaccinia mCherry	Vaccinia Venus
Cn1c(Sc2nc3ccccc3n2C)nc2ccccc21	?	-95*	?	-13%	nt	nt
Cc1nc2sc(C(N)=O)c(N)c2c(-c2ccc(Br)cc2)c1C(=O)Nc1ccc(Cl)cc1	?	-78*	?	?	-13%	-15%
CCN1C(=O)[C@@H]2[C@H]3[C@H](O)[C@H](O)CC(=NO[C@H](C)c4cn([C@@H]5COC[C@@H]5O)nn4)[C@@H]3CC[C@H]2C1=O	nt	nt	-32%[14.2 µM]	nt	nt	nt
CCCCNC(=O)C(CC)Sc1nc2ccccc2c(=O)n1Cc1ccco1 (configuration not stated)	?	-14	nt	-21%	-4%	9%
CC=C1C2C=C(C)CC1(N)c1ccc(=O)[nH]c1C2 (configuration not stated)	nt	nt	nt	-7%	-18%	-9%
CC(Sc1nc(NCc2ccccc2)nc(N(C)C)n1)C(=O)Nc1ccccc1 (configuration not stated)	?	-105*	-29%	0%	nt	nt
CC(C)(C)n1ncc(Oc2ccccc2[N+](=O)[O-])c(Cl)c1=O	-11%	-28	-25%	-25%	-4%	-14%
Cn1cc([N+](=O)[O-])c(C(=O)Nc2ccc(C3CCCCC3)cc2)n1	nt	-100*	nt	43%	nt	nt
O=C(Nc1ccc(N2CCOCC2)c(S(=O)(=O)Nc2ccccc2Cl)c1)c1ccccc1	nt	-22	nt	44%	nt	nt
Cc1ccc(NC(=O)Cn2c(=O)n(Cc3ccco3)c(=O)c3oc4ccccc4c32)cc1C	13%[46.1 µM]	1	nt	-23%	?	-22%
Cc1ccc(C)c(NC(=O)c2cccc(Oc3ccc([N+](=O)[O-])cc3Cl)c2)c1	nt	?	nt	-18%	?	?
Cc1ccc(CN(Cc2ccco2)C(=O)COc2cc(C)c(Cl)c(C)c2)cc1	?	2	-3%[46.1 µM]	?	-9%	-2%
Cc1cccc(C(=O)NC(=S)NNC(=O)COc2c(C)cccc2C)c1	1%	-4	?	-21%	-23%	?
COc1ccc(Nc2cc(C)c3cc(NC(=O)Cc4c(F)cccc4Cl)ccc3n2)cc1	-14%[46.1 µM]	?	nt	-29%	-11%	-20%
Cc1oc(-c2ccc(Cl)cc2)nc1CS(=O)CC(=O)NCCCN(C)C1CCCCC1 (configuration not stated)	10%	-70*	?	?	nt	nt
COc1ccc(CNC(=O)c2ccc3c(c2)N(Cc2c(F)cccc2Cl)C(=O)CS3)cc1	?	-31	11µM*	-25%	-18%	-14%
CN(Cc1ccco1)c1ncnc2ccc(-c3ccc4c(ccn4C)c3)cc12	nt	-99*	nt	-27%	nt	nt
O=S(=O)(/C(=C\c1ccc(C(F)(F)F)cc1)c1nc2ccccc2[nH]1)c1ccccc1	3.5µM*	nt	4µM*	11µM*	?	?
CC(=O)N(c1ccccc1)C1CC(C)N(C(=O)c2ccccc2)c2ccccc21 (configuration not stated)	-22%	-38	?	?	i	-22%
Cc1onc(-c2ccccc2)c1C(=O)N/N=C/c1c[nH]c2ccccc12	10µM*	73	3%[46.1 µM]	?	-40%	-17%
CCOCCCNC(=O)C(c1ccc(Cl)cc1)N(Cc1ccc2c(c1)OCO2)C(=O)c1ccccc1O (configuration not stated)	-2%[46.1 µM]	2	-23%[46.1 µM]	56%	-10%	-12%
COc1ccc2cc3c(N)nn(C(=O)c4ccccc4Cl)c3nc2c1	?	-70*	-28%[46.1 µM]	?	-28%	-18%
NCCS	-6%	5	11µM*!	2%	-15%	-11%
CCc1ccc(C(=O)c2cn(CC(=O)Nc3cc(F)ccc3F)c3nc(C)ccc3c2=O)cc1	-6%[46.1 µM]	1	nt	-19%	-17%	-11%
C=C1C(=O)[C@]23C[C@H]1CCC2[C@@]1(C)C(C[C@@H]3O)[C@](C)(C(=O)O)C[C@H](O)[C@@H]1O (some centres not stated)	nt	-14	nt	-11%	13%	1%
COc1ccccc1/C=N/Nc1cc(C)nc(N2CCOCC2)n1	nt	36	nt	-9%	nt	nt
COC(=O)c1cccc(NC(=O)Nc2ccc(Cl)cc2)c1	-27%	-67*	?	5%	1%	-3%
COc1cccc(-c2nc(CS(=O)(=O)CC(=O)Nc3c(C)cc(C)cc3C)c(C)o2)c1	-5%[46.1 µM]	-62*	-5%[46.1 µM]	-20%	-36%	-29%
C[C@]12CC[C@@H](O)CC1=CCC1C2CC[C@@]2(C)C1CC[C@@H]2N (some centres not stated)	-4%[46.1 µM]	-25	-1%[46.1 µM]	-10%	i	-9%
O=C(Nc1ccn(Cc2ccccc2F)n1)c1ccc(COc2cccc(Br)c2)cc1	?	27	8.9µM*	0%	-13%	?
